# IL-1B inflam inh: inflammasome signaling inhibition, IL-1 beta readout; THP-1 LPS/ATP IL-1B secretion, AlphaLISA, 16 h; active compounds read low; activity change, % at 57.5 µM; 360,000 tested, 4.7% active; AID 743279; in the data active = activity change below about -50%; inconclusive = mostly about -30% to -49%
#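 Secreted IL-1B measured by AlphaLISA bead assay after 16 h compound exposure of THP-1 cells; compounds (final up to 57.5 uM) added 1 h before LPS (250 ng/mL) and ATP (1.25 mM) stimulation; lower signal means less secretion.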
# ELG1 repair inh: ELG1-dependent DNA repair inhibition. HEK293T ELG1-luciferase reporter, luminescence, 16 h; DNA damage induced by 5-fluorouridine. Potency, µM (series often up to 46.1 µM), for inactives: at the top dose activity change, negative = inhibition, actives largely listed as inhibitors. 330,000 tested, 2.3% active; note: potency is the fitted concentration of half-maximal effect; nearly all actives have a fitted effect of over 55% in size
#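 Cells (2,000 per well) received 5-fluorouridine plus test compound or DMSO and were incubated 16 hr at 37 °C, 5% CO2. Luciferase activity was read by luminescence 30 min after ONE-Glo addition; signal suppression marked inhibition of damage-induced ELG1 function.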
# TDP1 cell noCPT: qHTS for Inhibitors of human tyrosyl-DNA phosphodiesterase 1 (TDP1): qHTS in cells in absence of CPT; DT40 Tdp1-/- hTDP1 cells, no CPT, ATP luminescence, 48 h; AID 686978, 2013; Potency, µM (highest dose often 46.2 µM), without a hit: top-dose activity change, negative = growth inhibition, usual class: inhibitors; 420,000 tested, 15% active; note: potency is the fitted concentration of half-maximal effect; nearly all actives have a fitted effect of over 55% in size
#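 No-CPT arm: Tdp1-/-;hTDP1 DT40 cells (400/well) plus compounds, incubated ≥48 hr at 37 °C. Readout CellTiter-Glo luminescence.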
# VP16 counter: Gal4-VP16 reporter inhibition counter-screen; Drosophila S2 Gal4-VP16 UAS-luciferase, luminescence, 20 h; Potency, µM (titrated, usually from 53.6 µM), for the others: at the highest dose activity, negative = inhibition, most hits filed as inhibitors; 310,000 tested, 3.5% active;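 note: Gal4-VP16 expression switched on by copper sulfate through the metallothionein promoter; potency is the fitted concentration of half-maximal effect; nearly all actives have a fitted effect of over 50% in size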
# DT40 TDP1 CPT: DT40-hTDP1 cell growth loss with CPT; chicken DT40 Tdp1-/-;hTDP1 cells + 20 nM CPT, ATP luminescence, 48 h; Potency, µM (doses to about 46.2 µM), without a hit: at the top dose activity change, negative = growth inhibition, hits mostly inhibitors; 420,000 tested, 12% active; note: potency is the fitted concentration of half-maximal effect; nearly all actives have a fitted effect of over 55% in size
#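 Cell growth measured by CellTiter-Glo luminescence after a minimum 48 h, 37 C compound exposure with 20 nM CPT in Tdp1-knockout DT40 cells stably expressing hTDP1, seeded 400/well; qHTS titration format.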
# RORg inh: blocks mouse ROR gamma transcriptional activity; P51450; Drosophila S2 Gal4-RORgamma UAS-luciferase reporter, 20 h; Potency, µM (titrated, usually from 53.6 µM), without a hit: top-dose activity change, negative = inhibition, hits mostly inhibitors; 310,000 tested, 5.4% active; note: potency is the fitted concentration of half-maximal effect; nearly all actives have a fitted effect of over 60% in size
# Target sequence (P51450 whole entry, looked up, the tested form may be a part): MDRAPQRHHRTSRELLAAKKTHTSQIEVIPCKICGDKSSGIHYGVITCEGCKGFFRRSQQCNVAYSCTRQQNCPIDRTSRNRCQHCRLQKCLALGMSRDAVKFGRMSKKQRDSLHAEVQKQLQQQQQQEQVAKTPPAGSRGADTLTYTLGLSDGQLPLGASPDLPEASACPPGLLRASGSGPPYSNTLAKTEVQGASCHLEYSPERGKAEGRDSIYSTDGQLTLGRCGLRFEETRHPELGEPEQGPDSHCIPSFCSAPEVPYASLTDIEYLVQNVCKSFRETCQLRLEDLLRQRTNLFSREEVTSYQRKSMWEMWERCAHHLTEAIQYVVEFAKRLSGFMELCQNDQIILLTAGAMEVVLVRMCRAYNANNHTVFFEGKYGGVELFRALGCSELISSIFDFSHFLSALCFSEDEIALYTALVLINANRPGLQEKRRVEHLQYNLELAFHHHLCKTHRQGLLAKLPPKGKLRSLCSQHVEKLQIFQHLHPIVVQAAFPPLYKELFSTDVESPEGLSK
#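 A Gal4/UAS one-hybrid system in insect cells: metallothionein-promoter Gal4–ROR gamma fusion plus Photinus luciferase reporter. Copper sulfate 700 uM final, 20 hr ambient incubation, luminescent detection after 10 min with reagent.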
# Active calls of the source: *; ? = inconclusive; nt = no result shown; [ ] = another dose, or the depositor's remark. Only some compounds are listed: those with a hit (about 21% of all), similar ones and a draw of the others. Unless noted, calls come from the whole dose curve; as a rule, active = well fitted curve in the direction sought with a large enough effect; inconclusive = small, poorly fitted or top-dose-only effect, or another doubt; inactive = no such curve, though single readings can be large; an effect the other way counts as inactive or inconclusive. % is set by controls: 0 for no effect and ±100 for the full control effect.
SMILES,IL-1B inflam inh,ELG1 repair inh,TDP1 cell noCPT,VP16 counter,DT40 TDP1 CPT,RORg inh
O=C(Nc1cccc(Br)c1)N1CCN2CCCCC2C1 (stereo not given),nt,nt,?,nt,0%,nt
N#Cc1ccc(OCC(O)CN2CCN(c3ncc(C(F)(F)F)cc3Cl)CC2)cc1 (stereo not given),-65*,5.8µM*,15µM*,0%,?,-24%
COc1cc(OC)c(NC(=O)c2c(C)oc3ncnc(N4CCCCC4)c23)cc1Cl,nt,nt,-20%,nt,-30%,nt
COCCn1c(CNC(=O)c2ccccc2C)nc2cccnc21,nt,nt,-22%,nt,-10%,nt
Cc1ccc(CN(C(=O)COc2cc(C)c(Cl)c(C)c2)c2ccccn2)o1,nt,nt,18µM*,nt,?,nt
CN(C(=O)c1ccc(NC(=O)Cc2cccc(NC(=O)C3CCCN(C(=O)C4CCC4)C3)c2)cc1)C1CCCC1 (stereo not given),18,?,?,nt,0.18µM*,nt
COc1ccc(CCN(C)C(=O)COc2ccc(C(=O)c3ccccc3)cc2)cc1OC,-1,?,?,nt,?,nt
Cc1cccc(NS(=O)(=O)c2ccc(C)c(C(=O)NNC(=O)c3csc(N4CCOCC4)n3)c2)c1,-23,nt,-2%,nt,2%,nt
Cc1ccc(C(=O)N/C(=C\c2ccccc2)C(=O)OCc2ccccc2)cc1,-51*,?,?,-6%,29µM*,40%
Cc1ccc(NC(=O)c2nc(S(=O)(=O)Cc3ccccc3F)ncc2Cl)cc1C,nt,nt,2µM*,nt,0.89µM*,nt
C=CCOC(=O)Nc1nc(CCNC(=O)OC(C)(C)C)c(C(=O)O)s1,-8,nt,7%,nt,12%,nt
COc1cc(/C=N/NC(=O)c2ccccc2)ccc1O,0,?,9%,2%,-13%,-16%
Cc1ccc(OCC(=O)Nc2ccc(S(=O)(=O)Nc3ccccn3)cc2)c(C)c1,-3,10%,18µM*,2%,?,9%
O=C(N/N=C1\NC(=O)C(CO)(CO)S1)c1ccccc1,22,-8%,9%,-3%,6%,-4%
O=C(COc1ccccc1Cl)Nc1ccc(S(=O)(=O)Nc2ccccn2)cc1,?,-29%,?,3%,?,10%
Cc1cc(C)cc(OCC(=O)Nc2cccc(-c3nnc(-c4ccco4)o3)c2)c1,0,21µM*,?,15%[0.365 µM],?,-15%
COc1ccc(-c2nc(N3CCOCC3)nc3n[nH]c(N)c23)cc1,-70*,?,18µM*,-16%,18µM*,-14%
COc1cccc(S(=O)(=O)NCc2ccc(C(=O)Nc3cccc(Cl)c3)cc2)c1,?,18µM*,26µM*,-16%,21µM*,16%
COc1ccc(/C=N/Nc2nc(Nc3ccccc3)nc(N3CCCC3)n2)cc1[N+](=O)[O-],-88*,?,16µM*,-30%,?,13µM*
CCCCCCCC(=O)N/N=C(/C)c1c(O)cc(C)oc1=O,2,-6%,?,22µM*,?,8.9µM*
Cc1ccn2c(Nc3ccc(F)cc3)c(-c3ccccn3)nc2c1,nt,nt,13µM*,nt,10µM*,nt
CCN(CC)S(=O)(=O)c1ccc(C(=O)NC(=S)N(CCC#N)Cc2cccnc2)cc1,32,-6%,3%,11µM*,-4%,3.5µM*
CCN(CC)CCCCn1c(-c2ccccc2)nc2c(NCc3ccccc3)nc(C)nc21,nt,nt,nt,5%,nt,-19%
C=CCNC(=S)Nc1sc2c(c1C(N)=O)CCCC2,-27,?,?,?,?,11µM*
COc1cccc(C(c2nnnn2C2CCCCC2)N2CCN(C/C=C/c3ccccc3)CC2)c1OC (stereo not given),nt,nt,13µM*,nt,16µM*,nt
SMILES,IL-1B inflam inh,ELG1 repair inh,TDP1 cell noCPT,VP16 counter,DT40 TDP1 CPT,RORg inh
COCOCCn1cc(CN2CCS(=O)(=O)N(Cc3ccc(-c4ccc(Cl)c(Cl)c4)cc3)C(C(C)C)C2=O)nn1 (stereo not given),-28,nt,2.3µM*,nt,2.3µM*,nt
CCCCn1c(=O)n(CC(=O)Nc2ccc(OC)c(Cl)c2)c(=O)c2c1nc(CO)n2CCC,-6,?,?,-16%,-23%,-2%
Cc1ccc2cccc(NC(=O)COc3ccccc3[N+](=O)[O-])c2n1,nt,nt,-15%,nt,-12%,nt
COc1ccccc1CC(=O)Nc1ccc(-c2nnc(-c3ccco3)o2)cc1,?,?,16µM*,-1%,?,-2%
NC(=O)c1sc2nc3c(cc2c1N)CCCCCC3,-97*,?,?,?,?,11%
O=C(Nc1ccc([N+](=O)[O-])cc1)OC1CCS(=O)(=O)C1 (stereo not given),35,nt,-22%,nt,-16%,nt
Cc1ccc(C(=O)N2CCC3(CC2)Oc2ccc(Cl)cc2C(=O)C32CC(c3ccc(Cl)cc3)=NO2)s1 (stereo not given),-4,-5%,1%,-5%,-3%,5%
CCc1cc(=O)oc2cc(OCc3ccc(C(=O)O)o3)ccc12,-7,?,-23%,-1%,4%,18%
COc1ccc(OCC(O)CNS(=O)(=O)c2cccs2)cc1 (stereo not given),24,-2%,-16%,-13%,?,-21%
CC(C)(C)NCCOCCOc1ccccc1-c1ccccc1,5,8%,?,2%,12µM*,-4%
Cc1cc(C(=O)N2CCC2(C)C(=O)Nc2cccc3ccccc23)nn1C (stereo not given),-21,nt,?,nt,?,nt
O=C(N/N=C\c1ccc(Cl)cc1)C1=NOC2COC3(CCN(c4ccc([N+](=O)[O-])cc4)CC3)OCC12 (stereo not given),0,?,6.5µM*,?,10µM*,?
O=C(O)c1ccc(NC(=S)NC(=O)c2cccnc2)cc1,18,3%,-11%,-23%,?,?
COc1cccc(-c2ncn(CCc3ccccc3OC)c2C(C)C)c1,-10,nt,5.8µM*,nt,7.3µM*,nt
C=CCC[C@@H](Cc1ccc(F)cc1)C(=O)OC[C@H](Cc1c[nH]c2ccccc12)NC(=O)[C@@H](CC=C)CC(=O)N[C@H](CO)Cc1ccccc1,-8,?,?,nt,?,nt
COc1ccc2c(c1)CCc1cc(C(=O)N3CCN(c4ccc(N5CCOCC5)nn4)CC3)sc1-2,-11,21µM*,?,1%,21µM*,10%
CSc1ncnc2c1ncn2CCCNc1ccc(C)c(C)c1,23,nt,21µM*,nt,?,nt
COCCNC(=O)C1CCCN(C(=O)c2cncc(Br)c2)CC1 (stereo not given),3,nt,-4%,nt,1%,nt
CN(c1ccc(C(=O)Nc2ccccn2)cc1)S(=O)(=O)c1ccccc1,12,8%,-30%,?,-30%,5%
O=c1[nH]c(-c2ccccn2)nc2sc(-c3ccccc3)cc12,-102*,?,2.1µM*,1.4µM*,2.3µM*,0.32µM*
COc1cc(/C=N/OCC(=O)NC2CCCCC2C)ccc1OCc1ccc(Cl)cc1 (stereo not given),?,?,18µM*,-17%,18µM*,?
CCOc1ccc(NC(=O)c2sc3nc4c(cc3c2N)CCCCCC4)cc1,nt,nt,?,nt,8.2µM*,nt
COC(=O)Nc1nnc(-c2ccncc2)s1,-2,10%,-29%,3%,?,24%
Nc1ccc(N=Nc2ccccc2)c(N)c1,nt,nt,nt,3%,nt,-2%

# Screening data deposited in PubChem BioAssay by National Center for Advancing Translational Sciences (NCATS).
